Sampled rows, rich in hits. Any-hit rate of the full collection: about 7.9%.
HT1080-NT tox: kills 2HG-producing HT-1080-NT fibrosarcoma cells. HT-1080-NT fibrosarcoma viability, CellTiter-Glo ATP luminescence, 48 h. Potency, µM (doses to about 46.1 µM), without a hit: at the highest dose activity, negative = less viability, most hits filed as cytotoxic. actives 1.6% (n = 360,000). AID 686970;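 further: NT is the 2HG producing partner of a matched IDH1 knockdown line; 0% = DMSO-treated cells and -100% = media-only wells without cells; nearly all actives have a fitted effect of over 55% in size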
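Viability of the 2HG-overproducing fibrosarcoma line after 48 hours of compound exposure at 37 degrees C was determined by luminescence with CellTiter-Glo, and concentration-effect curves were then fitted and categorized.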
KB-3-1 tox: kills parental KB-3-1 adenocarcinoma cells; KB-3-1 viability, CellTiter-Glo ATP luminescence, 72 h; Potency, µM (highest dose often 46.1 µM), actives largely listed as cytotoxic; actives 1.4% (n = 400,000); further: on the % scale 0 is the no-effect control and ±100 the full control effect; nearly all actives have a fitted effect of over 60% in size
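Parental KB-3-1 viability, qHTS format: 72 h compound exposure, 37 °C; CellTiter-Glo; media-only wells and DMSO plates as controls; concentration-effect fits on corrected data.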
KB-V1 cytotox: KB-V1 MDR subline cytotoxicity; Potency, µM (doses to about 46.1 µM), usual class: cytotoxic; actives 3.4% (n = 400,000); KB-V1 MDR cells viability, CellTiter-Glo, 72 h; further: on the % scale 0 is the no-effect control and ±100 the full control effect; nearly all actives have a fitted effect of over 60% in size
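KB-V1, DMEM (no phenol red) + 10% FBS; cpd pin-transferred, titration series; 72 h, 37 degrees C; CellTiter-Glo, luminescence. Data normalized, curve-fit.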
SW480 rereplic: inducers of DNA re-replication in SW480 colon cancer cells; actives 1.8% (n = 340,000); Potency, µM (doses to about 46.1 µM), inactives show at the top dose re-replication activation, actives largely listed as activators; SW480 DNA re-replication, Hoechst DNA content imaging, 48 h; further: % of control where 0% means no effect; nearly all actives have a fitted effect of over 55% in size
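Treated cells incubate 48 hr (37 C, 5% CO2), are stained 40 min with Hoechst, and nuclear fluorescence is enumerated; a rise in nuclei with high DNA signal marks re-replication.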
MCF10A rereplic: DNA re-replication induction in MCF 10a cells; MCF 10A DNA re-replication, Hoechst nuclear intensity, 48 h; Potency, µM (series often up to 46.1 µM), for the others: top-dose activity, positive = re-replication, usual class: activators; actives 2.9% (n = 350,000); AID 624296; further: % of control where 0% means no effect; nearly all actives have a fitted effect of over 50% in size
HT1080 IDH1KD tx: toxicity to HT-1080 IDH1 knockdown cells (counter line); HT-1080 IDH1 knockdown viability, ATP luminescence, 48 h; Potency, µM (top dose mostly 46.1 µM), for the others: top-dose activity, negative = toxicity, most hits filed as cytotoxic; actives 2% (n = 360,000); AID 686971;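 further: 0% = DMSO wells and -100% = cell-free medium wells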
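In this qHTS, HT-1080 cells depleted of IDH1 are exposed for 48 h at 37 °C to compound titrations. Toxicity is scored from CellTiter-Glo luminescence, with DMSO as full viability and medium alone as none.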
An asterisk follows results filed as active; i = inactive; ? = inconclusive; / = no result shown; [ ] = remark or other dose. The call rests on the fitted dose curve; in most records, active means well fitted curve in the direction sought with a large enough effect; inconclusive means small, poorly fitted or top-dose-only effect, or another doubt; inactive means no such curve, though single readings can be large; an effect the other way counts as inactive or inconclusive. Potency means the concentration at half of the fitted maximal effect.

SMILES	HT1080-NT tox	KB-3-1 tox	KB-V1 cytotox	SW480 rereplic	MCF10A rereplic	HT1080 IDH1KD tx
Cc1ccc(C#N)c(SCc2cc3c(cc2Cl)OCO3)n1	2.8%	i	i	14.0%	0.5%	10.0%
COC(=O)Cn1ccc(-c2ccc(Cl)cc2)c(C#N)c1=O	11.9%	i	i	-3.6%	-0.2%	4.1%
Cc1nn(S(=O)(=O)c2ccc(Br)cc2)c(C)c1S(=O)(=O)N1CCOCC1	11.7%	i	i	-10.4%	23.1%	18.8%
O=C(CSc1nnc(Cn2nnc3ccccc32)o1)Nc1cccc(Cl)c1	15.4%	i	i	-3.2%	8.4%	13.7%
Cc1cc(NC(=O)CSCC(=O)Nc2ccccc2Oc2ccccc2)no1	-14.5%	?	10.3µM*	-9.5%	21.0%	-28.7%
COCc1cc(=O)[nH]c(SCCS(=O)(=O)c2ccc(Cl)cc2Cl)n1	-2.2%	?	?	15.9%	16.4µM*	-6.5%
Cc1cc(C)n2nc(-c3ccc(Cl)cc3)nc2n1	/	i	?	/	/	/
COc1ccc(N/N=C(/C(C)=O)N2CCCc3ccccc32)cc1	-25.8%	20.6µM*	i	-10.2%	16.4%	-22.7%
COc1cccc(NC(=O)C2=C(C)C(=O)OC23CCN(C(C)=O)CC3)c1	/	i	?	/	/	/
Cc1ccc(-c2nnc(CSc3nnc(COc4ccccc4)n3-c3ccccc3)o2)cc1	-21.6%	i	i	11.5%	11.6µM*	?
Cc1c2cnn(CC(=O)N3CCN(c4ccccc4)CC3)c(=O)c2c(C)n1Cc1ccc(F)cc1	/	i	i	/	/	/
O=c1cc(-c2ccccc2)nc(SCc2nc(-c3ccccc3Cl)no2)[nH]1	/	i	i	/	/	/
O=C(N/N=C\c1cc(Cl)ccc1O)c1ccc(S(=O)(=O)N2CCCCC2)cc1	7.31µM*	?	?	7.31µM*	14.6µM*	2.31µM*
COc1cccc(C(=O)N=c2sc3cc(S(C)(=O)=O)ccc3n2C)c1	-4.1%	i	i	6.51µM*	1.2%	-2.8%
COc1ccc(CNC(=S)N/N=C/c2ccc(OC)c(OC)c2)cc1	-9.4%	i	i	2.0%	22.7%	?
CCOc1ccc(NS(=O)(=O)c2cc(NC(=O)c3cccc(C)c3)ccc2Cl)cc1	?	?	i	?	?	25.9µM*
O=C(NCCCn1ccnc1)c1sc2cc([N+](=O)[O-])ccc2c1Cl	-26.8%	?	?	/	/	-23.8%
Cc1ccc(/C=N/Nc2nc(C(C)(C)C)cs2)o1	4.0%	i	i	-56.3%	9.2µM*	-1.1%
Cc1ccc(S(=O)(=O)Nc2cc(C)cc(CCNC=O)c2C)cc1	7.6%	i	18.4µM*	0.7%	-3.1%	-1.4%
COc1cc(C(=O)OC(C)CN2C(C)CCCC2C)cc(OC)c1OC (stereo not given)	25.8%	i	i	-3.7%	-2.3%	5.8%
O=C(NCc1cccc(C(F)(F)F)c1)C1CCC(=O)N(C2CCCCCC2)C1 (stereo not given)	-2.6%	i	i	-2.2%	-21.0%	-1.5%
CSc1nsc(/C=C/Nc2ccc(C(=O)O)cc2)c1C#N	-0.5%	i	i	?	5.17µM*	0.6%
COc1ccc(S(=O)(=O)Nc2ccc3cn[nH]c3c2)cc1C	-28.0%	i	?	-0.5%	1.9%	-29.4%
O=C(O)c1ccc(/C=N/NC(=O)c2cc3c(ccc4ccccc43)o2)cc1	1.3%	i	i	2.2%	1.8%	12.0%
COc1ccc(NC(=O)CSc2nnc(C)n2C2CC2)cc1S(=O)(=O)N1CCOCC1	9.5%	i	?	-6.7%	-2.1%	1.8%
CCCN1C(=O)/C(=C/c2ccc(C)o2)SC1=Nc1ccc(OC)cc1	?	i	i	1.2%[9.22 µM]	16.4µM*	?

Screening data: PubChem, National Center for Advancing Translational Sciences (NCATS)
